# Several values for one entry are separate records, joined by “and”; a condition that tells them apart may be missing. Equal values may be shown once. The campaign covered roughly 5,500 compounds. About 2,000 (36%) were called active. Roughly 18% stayed inconclusive and do not appear here. Some of the results follow. Unmarked numbers belong to inactive results. Cut-off read from the data, not from the text of the source: active = normalized growth mostly below about 0.91 (no sharp cut-off); inconclusive = no clear call, values can overlap the other calls; inactive = mostly above about 0.92.
# Experiment: chemical genetic growth profiling, strain panel (AID 1159580);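 note: tested at 20 µM; growth read once vehicle control cultures reached saturation at 30 °C; 1 = growth at the plate median or of vehicle wells; lower values mean less growth of the strain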
# Settings: S. cerevisiae deletion strains, growth OD
compound,measurement,setting,value
C[C@@H]1CC[C@]2(C(=O)O)CC[C@]3(C)C(=CCC4[C@@]5(C)CC[C@H](O)C(C)(C)C5CC[C@]43C)C2[C@H]1C (stereo partly specified),normalized growth,"locus YAL021C, strain ccr4, hits give low values",0.995
same,normalized growth,"locus YAL026C, strain drs2, hits give low values",1.01
same,normalized growth,"locus YAL030W, strain snc1, hits give low values",0.995
same,normalized growth,"locus YBL061C, strain skt5, hits give low values",1.01
same,normalized growth,"locus YBR009C, strain hhf1, hits give low values",1.01
same,normalized growth,"locus YBR021W, strain FUR4, hits give low values",1.03
same,normalized growth,"locus YBR023C, strain chs3, hits give low values",1.01
same,normalized growth,"locus YBR171W, strain sec66, hits give low values",1
same,normalized growth,"locus YBR229C, strain ROT2, hits give low values",1.03
same,normalized growth,"locus YBR231C, strain swc5, hits give low values",1.01
same,normalized growth,"locus YBR279W, strain paf1, hits give low values",1
same,normalized growth,"locus YCL011C, strain gbp2, hits give low values",1
same,normalized growth,"locus YCL016C, strain dcc1, hits give low values",1.01
same,normalized growth,"locus YCL029C, strain bik1, hits give low values",1
same,normalized growth,"locus YCL061C, strain MRC1, hits give low values",0.997
same,normalized growth,"locus YCL069W, strain vba3, hits give low values",1.01
same,normalized growth,"locus YCR088W, strain abp1, hits give low values",0.993
same,normalized growth,"locus YDL005C, strain med2, hits give low values",0.998
same,normalized growth,"locus YDL035C, strain GPR1, hits give low values",1.04
same,normalized growth,"locus YDL040C, strain nat1, hits give low values",0.992
same,normalized growth,"locus YDL074C, strain BRE1, hits give low values",1.07
same,normalized growth,"locus YDL101C, strain DUN1, hits give low values",1.03
same,normalized growth,"locus YDL134C, strain PPH21, hits give low values",1.08
same,normalized growth,"locus YDL185W, strain tfp1, hits give low values",0.999
same,normalized growth,"locus YDL192W, strain arf1, hits give low values",1.01
same,normalized growth,"locus YDR001C, strain nth1, hits give low values",1
same,normalized growth,"locus YDR069C, strain doa4, hits give low values",1
same,normalized growth,"locus YDR101C, strain arx1, hits give low values",1.01
same,normalized growth,"locus YDR137W, strain rgp1, hits give low values",1.04
same,normalized growth,"locus YDR150W, strain NUM1, hits give low values",1.03
same,normalized growth,"locus YDR159W, strain sac3, hits give low values",1
same,normalized growth,"locus YDR162C, strain NBP2, hits give low values",1.07
same,normalized growth,"locus YDR195W, strain ref2",0.974
same,normalized growth,"locus YDR297W, strain sur2, hits give low values",1
same,normalized growth,"locus YDR318W, strain mcm21, hits give low values",0.993
same,normalized growth,"locus YDR334W, strain swr1, hits give low values",1
same,normalized growth,"locus YDR335W, strain msn5, hits give low values",0.997
same,normalized growth,"locus YDR388W, hits give low values",1
same,normalized growth,"locus YDR392W, strain spt3, hits give low values",0.911
same,normalized growth,"locus YDR502C, strain sam2, hits give low values",0.997
same,normalized growth,"locus YEL003W, strain gim4, hits give low values",0.998
same,normalized growth,"locus YEL037C, strain rad23, hits give low values",1
same,normalized growth,"locus YEL061C, strain CIN8 (second series), hits give low values",0.995
same,normalized growth,"locus YEL061C, strain CIN8, hits give low values",1.02
same,normalized growth,"locus YER015W, strain faa2, hits give low values",1.01
same,normalized growth,"locus YER016W, strain bim1, hits give low values",0.999
same,normalized growth,"locus YER110C, hits give low values",1.01
same,normalized growth,"locus YER111C, strain swi4, hits give low values",0.984
same,normalized growth,"locus YER155C, strain BEM2 (second series), hits give low values",0.992
same,normalized growth,"locus YER155C, strain BEM2, hits give low values",1.02
same,normalized growth,"locus YER167W, strain BCK2, hits give low values",1.03
same,normalized growth,"locus YFR010W, strain ubp6, hits give low values",0.983
same,normalized growth,"locus YGL078C, strain dbp3, hits give low values",0.985
same,normalized growth,"locus YGL086W, strain mad1, hits give low values",1.28 [resistant] (active)
same,normalized growth,"locus YGL167C, strain pmr1, hits give low values",1
same,normalized growth,"locus YGL173C, strain kem1, hits give low values",1.01
same,normalized growth,"locus YGL227W, strain vid30, hits give low values",0.994
same,normalized growth,"locus YGL240W, strain doc1, hits give low values",0.998
same,normalized growth,"locus YGL248W, strain PDE1, hits give low values",1.03
same,normalized growth,"locus YGL253W, strain hxk2, hits give low values",1.01
same,normalized growth,"locus YGR135W, strain pre9, hits give low values",0.996
same,normalized growth,"locus YGR229C, strain SMI1, hits give low values",1.06
same,normalized growth,"locus YGR252W, strain gcn5, hits give low values",1.01
same,normalized growth,"locus YHR013C, strain ard1, hits give low values",0.996
same,normalized growth,"locus YHR027C, strain rpn1, hits give low values",0.995
same,normalized growth,"locus YHR030C, strain SLT2, hits give low values",1.02
same,normalized growth,"locus YHR079C, strain IRE1 (second series), hits give low values",0.996
same,normalized growth,"locus YHR079C, strain IRE1, hits give low values",1.02
same,normalized growth,"locus YHR094C, strain hxt1, hits give low values",1.01
same,normalized growth,"locus YHR129C, strain ARP1, hits give low values",1.03
same,normalized growth,"locus YHR142W, strain chs7, hits give low values",1.03
same,normalized growth,"locus YHR200W, strain rpn10, hits give low values",0.986
same,normalized growth,"locus YIL066C, strain RNR3, hits give low values",1.07
same,normalized growth,"locus YIL073C, strain SPO22, hits give low values",0.999
same,normalized growth,"locus YIL125W, strain kgd1, hits give low values",1
same,normalized growth,"locus YIR030C, strain dcg1, hits give low values",0.997
same,normalized growth,"locus YJL092W, strain hpr5, hits give low values",0.999
same,normalized growth,"locus YJL095W, strain BCK1 (second series), hits give low values",0.988
same,normalized growth,"locus YJL095W, strain BCK1, hits give low values",1.08 and 1.01
same,normalized growth,"locus YJL115W, strain asf1, hits give low values",0.992
same,normalized growth,"locus YJL129C, strain trk1, hits give low values",1.01
same,normalized growth,"locus YJL134W, strain LCB3, hits give low values",1.02
same,normalized growth,"locus YJL154C, strain vps35, hits give low values",0.997
same,normalized growth,"locus YJL164C, strain tpk1, hits give low values",1.01
same,normalized growth,"locus YJL166W, strain qcr8, hits give low values",1
same,normalized growth,"locus YJL168C, strain set2, hits give low values",0.986
same,normalized growth,"locus YJL187C, strain SWE1 (second series), hits give low values",1.05
same,normalized growth,"locus YJL187C, strain SWE1, hits give low values",0.997
same,normalized growth,"locus YJR043C, strain POL32, hits give low values",1.06
same,normalized growth,"locus YJR066W, strain TOR1, hits give low values",1.02
same,normalized growth,"locus YKL068W, hits give low values",1.01
same,normalized growth,"locus YKL085W, strain MDH1 (second series), hits give low values",1.33 [resistant] (active)
same,normalized growth,"locus YKL085W, strain MDH1, hits give low values",1.33 [resistant] (active)
same,normalized growth,"locus YKL160W, strain elf1, hits give low values",1
same,normalized growth,"locus YKL190W, strain CNB1, hits give low values",1.02
same,normalized growth,"locus YKR001C, strain vps1, hits give low values",1.02
same,normalized growth,"locus YKR026C, strain gcn3, hits give low values",0.996
same,normalized growth,"locus YKR091W, strain srl3, hits give low values",0.991
same,normalized growth,"locus YLL001W, strain dnm1, hits give low values",0.989
same,normalized growth,"locus YLL026W, hits give low values",0.989
same,normalized growth,"locus YLL041C, strain sdh2, hits give low values",0.995
same,normalized growth,"locus YLR027C, strain aat2, hits give low values",1.01
same,normalized growth,"locus YLR039C, strain RIC1, hits give low values",1.14
same,normalized growth,"locus YLR058C, strain SHM2, hits give low values",1.04
same,normalized growth,"locus YLR102C, strain apc9, hits give low values",0.987
same,normalized growth,"locus YLR113W, strain HOG1, hits give low values",0.995
same,normalized growth,"locus YLR221C, strain rsa3, hits give low values",1
same,normalized growth,"locus YLR258W, strain gsy2, hits give low values",1.01
same,normalized growth,"locus YLR262C, strain YPT6 (second series), hits give low values",1.02
same,normalized growth,"locus YLR262C, strain YPT6, hits give low values",1.11
same,normalized growth,"locus YLR268W, strain sec22, hits give low values",1.01
same,normalized growth,"locus YLR320W, strain mms22, hits give low values",1.01
same,normalized growth,"locus YLR330W, strain CHS5, hits give low values",1.03
same,normalized growth,"locus YLR342W, strain FKS1 (second series), hits give low values",1.02
same,normalized growth,"locus YLR342W, strain FKS1, hits give low values",1
same,normalized growth,"locus YLR357W, strain rsc2, hits give low values",0.975
same,normalized growth,"locus YLR370C, strain arc18, hits give low values",0.998
same,normalized growth,"locus YLR371W, strain rom2, hits give low values",0.995
same,normalized growth,"locus YLR384C, strain iki3, hits give low values",0.995
same,normalized growth,"locus YLR418C, strain cdc73, hits give low values",1.02
same,normalized growth,"locus YML016C, strain PPZ1, hits give low values",1.03
same,normalized growth,"locus YML032C, strain rad52, hits give low values",0.988
same,normalized growth,"locus YML120C, strain ndi1, hits give low values",0.999
same,normalized growth,"locus YML124C, strain tub3, hits give low values",0.999
same,normalized growth,"locus YMR058W, strain fet3, hits give low values",1.01
same,normalized growth,"locus YMR078C, strain ctf18, hits give low values",0.976
same,normalized growth,"locus YMR125W, strain sto1, hits give low values",0.986
same,normalized growth,"locus YMR129W, hits give low values",0.997
same,normalized growth,"locus YMR205C, strain PFK2, hits give low values",0.991
same,normalized growth,"locus YMR223W, strain ubp8, hits give low values",0.992
same,normalized growth,"locus YMR231W, strain pep5, hits give low values",0.998
same,normalized growth,"locus YMR263W, strain SAP30, hits give low values",1.04
same,normalized growth,"locus YMR307W, strain GAS1, hits give low values",1.15
same,normalized growth,"locus YNL067W, strain RPL9B, hits give low values",1.06
same,normalized growth,"locus YNL071W, strain lat1, hits give low values",1.01
same,normalized growth,"locus YNL128W, strain TEP1, hits give low values",1.04
same,normalized growth,"locus YNL183C, strain NPR1, hits give low values",0.993
same,normalized growth,"locus YNL209W, strain ssb2, hits give low values",0.993
same,normalized growth,"locus YNL233W, strain BNI4, hits give low values",1.05
same,normalized growth,"locus YNL248C, strain rpa49, hits give low values",1.01
same,normalized growth,"locus YNL250W, strain rad50, hits give low values",0.997
same,normalized growth,"locus YNL271C, strain bni1, hits give low values",0.991
same,normalized growth,"locus YNL298W, strain CLA4, hits give low values",1.01
same,normalized growth,"locus YNL307C, strain MCK1, hits give low values",1.01
same,normalized growth,"locus YNL322C, strain KRE1 (second series), hits give low values",0.979
same,normalized growth,"locus YNL322C, strain KRE1, hits give low values",1.03
same,normalized growth,"locus YNR049C, strain mso1, hits give low values",0.993
same,normalized growth,"locus YNR052C, strain pop2, hits give low values",0.982
same,normalized growth,"locus YOL012C, strain htz1",1.17
same,normalized growth,"locus YOL147C, strain pex11, hits give low values",0.992
same,normalized growth,"locus YOR001W, strain rrp6, hits give low values",1.01
same,normalized growth,"locus YOR061W, strain CKA2, hits give low values",1.03
same,normalized growth,"locus YOR069W, strain VPS5, hits give low values",1.02
same,normalized growth,"locus YOR070C, strain gyp1, hits give low values",1.01
same,normalized growth,"locus YOR080W, strain dia2, hits give low values",0.998
same,normalized growth,"locus YOR083W, strain WHI5, hits give low values",0.99
same,normalized growth,"locus YOR106W, strain vam3, hits give low values",1.01
same,normalized growth,"locus YOR136W, strain idh2, hits give low values",0.993
same,normalized growth,"locus YOR144C, strain elg1, hits give low values",0.99
same,normalized growth,"locus YOR184W, strain ser1, hits give low values",1.03
same,normalized growth,"locus YOR231W, strain MKK1, hits give low values",1.02
same,normalized growth,"locus YOR265W, strain rbl2, hits give low values",0.999
same,normalized growth,"locus YOR270C, strain vph1, hits give low values",1
same,normalized growth,"locus YOR290C, strain snf2, hits give low values",0.995
same,normalized growth,"locus YOR316C, strain cot1, hits give low values",1.01
same,normalized growth,"locus YPL051W, strain arl3, hits give low values",1.01
same,normalized growth,"locus YPL055C, strain LGE1, hits give low values",1.1
same,normalized growth,"locus YPL078C, strain atp4, hits give low values",1
same,normalized growth,"locus YPL106C, strain sse1, hits give low values",0.984
same,normalized growth,"locus YPL240C, strain hsp82, hits give low values",1.01
same,normalized growth,"locus YPL256C, strain CLN2, hits give low values",0.993
same,normalized growth,"locus YPR119W, strain clb2, hits give low values",1
same,normalized growth,"locus YPR141C, strain kar3, hits give low values",0.998
same,normalized growth,"locus YPR163C, strain tif3, hits give low values",0.997
same,normalized growth,"locus YPR167C, strain met16, hits give low values",1.01
same,normalized growth,"strain wtn01, hits give low values",1.02
